Source: PubChem BioAssay (NCI)
The panel holds about 83,000 compounds, 20% with a hit somewhere; the sample as a whole holds those more often.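 How to read the values: 0–100, growth inhibition (40 = 60% inhibited); 0, no net growth; -100 to 0, cell death (-40 = 40% of starting cells died; -100 = all dead).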 Unmarked numbers belong to inactive results. Active and inactive are the calls of the source. How the source made its calls: active means growth percent below 10; inactive means the rest.

Legend:
Assay in all cases: NCI-60 one-dose screen, 48 h (100 = growth as untreated, 0 = no growth, -100 = all killed)
NCI-H23 lung = conditions: 10 µM unless noted
NCI-H226 lung = conditions: 10 µM unless noted
NCI-H322M lung = conditions: 10 µM unless noted
HOP-62 NSCLC = conditions: 10 µM unless noted
HOP-92 NSCLC = conditions: 10 µM
NCI-H522 lung = conditions: 10 µM
A549/ATCC NSCLC = conditions: 10 µM unless noted
786-0 renal = conditions: 10 µM unless noted
COLO 205 colon = conditions: 10 µM unless noted
DU-145 prostate = conditions: 10 µM unless noted
K-562 leukemia = conditions: 10 µM unless noted
MALME-3M melanoma = conditions: 10 µM unless noted
MDA-MB-231 breast = conditions: 10 µM unless noted
RXF 393 renal = conditions: 10 µM unless noted
SF-268 CNS = conditions: 10 µM unless noted
SF-295 CNS = conditions: 10 µM unless noted
SF-539 CNS = conditions: 10 µM unless noted
UACC-257 melanoma = conditions: 10 µM unless noted
M14 melanoma = conditions: 10 µM unless noted
NCI-H460 lung = conditions: 10 µM unless noted

Row | SMILES | growth (NCI-H23 lung) | growth (NCI-H226 lung) | growth (NCI-H322M lung) | growth (HOP-62 NSCLC) | growth (HOP-92 NSCLC) | growth (NCI-H522 lung) | growth (A549/ATCC NSCLC) | growth (786-0 renal) | growth (COLO 205 colon) [%] | growth (DU-145 prostate) | growth (K-562 leukemia) | growth (MALME-3M melanoma) | growth (MDA-MB-231 breast) | growth (RXF 393 renal) | growth (SF-268 CNS) | growth (SF-295 CNS) | growth (SF-539 CNS) | growth (UACC-257 melanoma) | growth (M14 melanoma) | growth (NCI-H460 lung) [%]
1 | CC(=O)CCS(=O)c1ccccc1 (stereo not given) | 98.1% | 107% | 93.7% | 105% | 92.8% | 82.7% | 96.1% | 105% | 124 | 103% | 98.9% | 97.2% | 106% | 99.7% | 94.9% | 97.6% | 113% | 99.5% | 105% | 
2 | Cc1cc(CSc2ccc(Cl)cc2)ccc1N | 99.2% | 82.9% | 98.2% | 110% | 85.2% | 81.5% | 60.3% | 69.8% | 107 | 88.5% | 99.6% |  | 61.9% | 105% | 70% | 101% | 62.9% | 108% | 101% | 
3 | COc1ccc2c(N)ncc(C#Cc3cc(C(=O)Nc4ccc(CN5CCN(C)CC5)c(C(F)(F)F)c4)cnc3C)c2c1 | -30.3% (active) | 55% | 31.6% | 45.3% | 1.06% (active) | -38.3% (active) | -68.6% (active) | -55.6% (active) |  | -89.2% (active) | -63.4% (active) | -81.9% (active) | -85% (active) | -73.4% (active) | 6.51% (active) | 63% | -93.4% (active) | 27.4% | -78.1% (active) | 
4 | Oc1ccc([S+](c2ccc(O)cc2)c2ccc(O)cc2)cc1 | 106% | 88.3% | 95.3% | 94.3% | 92.2% | 112% | 98.7% | 106% | 102 | 120% | 94.7% | 106% | 117% | 94.6% | 114% | 96% | 98.9% | 98.4% | 105% | 
5 | N/C(=N\O)c1ccncc1 | 95.6% | 117% | 101% | 93.6% | 107% | 93.4% | 102% | 100% | 103 | 104% | 104% | 108% | 102% | 115% | 97.9% | 94.5% | 105% | 106% | 99.8% | 
6 | CC1(C)NC(=S)NC1=O | 101% | 99.6% | 107% | 104% | 101% | 116% | 98% | 100% | 108 | 116% | 89% | 106% |  | 105% | 111% | 95.7% | 111% | 106% | 98.5% | 
7 | Cc1ncc(C(=O)Nc2ccc(CN3CCN(C)CC3)c(C(F)(F)F)c2)cc1C#Cc1c(N)ncc2ccccc12 | -73.1% (active) | -79.1% (active) | -99% (active) | -97.2% (active) | -37.9% (active) | -85.7% (active) | -96.6% (active) | -91.8% (active) |  | -87.8% (active) | -73.2% (active) | -84.9% (active) | -96.6% (active) | -93.9% (active) | -54.4% (active) | -90.5% (active) | -98.5% (active) | -86% (active) | -86.1% (active) | 
8 | Cc1ccc(C(=O)Nc2ccc(CN3CCN(C)CC3)c(C(F)(F)F)c2)cc1C#Cc1cnc(N)c2ccc(C#N)cc12 | 48.3% | 54.4% | 73.8% | 42.7% | 13.7% | 60.6% | 36.7% | -25% (active) |  | 43.1% | -25.5% (active) | -51.9% (active) | 11.2% | 30.4% | 45% | 61.8% | 51.8% | 45.6% | 8.81% (active) | 
9 | O=C(NCCCl)Nc1nccnc1OCc1ccc(F)cc1 | 97.2% | 100% | 104% | 91.4% | 79.4% | 77.6% | 102% | 89% |  | 114% | 99.4% | 148% | 87.6% | 109% | 99.2% | 99.2% | 109% | 109% | 95.3% | 
10 | CN1CCN(Cc2ccc(NC(=O)c3ccc(C#Cc4c(N)ncc5ccc(F)cc45)cc3)cc2C(F)(F)F)CC1 | -80.4% (active) | 55.1% | -49% (active) | -39.2% (active) | -2% (active) | -85.2% (active) | -49.1% (active) | -56.6% (active) |  | -46.5% (active) | -44.5% (active) | -88.1% (active) | -72.5% (active) | -43.5% (active) | -21.1% (active) | -56.7% (active) | -90% (active) | -58.5% (active) | -89.2% (active) | 
11 | Cc1ccc(C(=O)Nc2ccc(CN3CCN(C)CC3)c(C(F)(F)F)c2)cc1C#Cc1cnc(N)c2ccc(F)cc12 | -77.3% (active) | -45.5% (active) | -99.3% (active) | -68.8% (active) | -90.3% (active) | -75.1% (active) | -87.5% (active) | -85.3% (active) |  | -91.7% (active) | -78.2% (active) | -88.4% (active) | -90.7% (active) | -90.8% (active) | -75.2% (active) | -76.9% (active) | -92.5% (active) | -60.9% (active) | -83.1% (active) | 
12 | CCOC(=O)CNS(=O)(=O)CC(=O)c1ccccc1 | 101% | 101% | 87.9% | 83.8% |  | 89.8% | 116% | 97.5% | 130 | 117% | 86.8% | 83% | 97.3% | 117% | 124% | 118% |  | 132% | 93.4% | 
13 | N#CCCCCCCCCCCC#N | 93.8% | 111% | 114% | 104% |  | 86% | 93.3% | 99.9% | 111 | 106% | 103% | 139% | 105% | 113% | 109% | 92% | 108% | 87.7% | 103% | 
14 | CCCCCCC(C)N(CC(C)(C)O)C(=O)c1ccc([N+](=O)[O-])cc1 (stereo not given) | 99.2% | 95.2% | 91.1% | 87.3% |  |  | 104% | 94.5% | 99.6 | 101% | 85.1% | 95.8% | 106% | 100% | 110% | 88.6% | 108% | 106% | 93.4% | 
15 | CC(O)c1cc[cH-]c1.[Fe+2].c1cc[cH-]c1 (stereo not given) | 102% | 91.2% | 92.6% | 99.4% |  |  | 101% | 97.2% | 108 | 108% | 102% | 102% | 110% | 95.6% | 108% | 98.8% | 97% | 96.9% | 95.6% | 
16 | O=C1Nc2c(c(=O)n(-c3ccccc3)c3ccccc23)C(c2ccc(Cl)cc2)N1 (stereo not given) | 90.4% | 99.2% | 95.5% | 84.2% |  |  | 76.2% | 60.8% | 107 | 86.7% | 93.7% | 121% | 89.1% | 103% | 70.9% | 65.3% | 77% | 118% | 95.2% | 
17 | Brc1c(-c2ccncc2)nc2n1CCS2 | 113% | 93.4% | 107% |  | 73.9% | 76.5% | 94.1% | 26.3% | 120 | 116% | 111% | 114% | 101% | 84.6% | 107% | 102% | 119% | 91.1% |  | 103
